This is a sample that favours compounds with a hit; in the whole collection about 2.6% have one here.
Cruzain Triton: cruzain (T. cruzi) inhibition with detergent; P25779; purified cruzain, Z-FR-AMC fluorescence, 0.01% Triton; Potency, µM, actives largely listed as inhibitors; 200,000 compounds, 0.43% hits; AID 1478; also: nearly all actives have a fitted effect of over 40% in size
Target sequence (P25779 123-467 limits assumed): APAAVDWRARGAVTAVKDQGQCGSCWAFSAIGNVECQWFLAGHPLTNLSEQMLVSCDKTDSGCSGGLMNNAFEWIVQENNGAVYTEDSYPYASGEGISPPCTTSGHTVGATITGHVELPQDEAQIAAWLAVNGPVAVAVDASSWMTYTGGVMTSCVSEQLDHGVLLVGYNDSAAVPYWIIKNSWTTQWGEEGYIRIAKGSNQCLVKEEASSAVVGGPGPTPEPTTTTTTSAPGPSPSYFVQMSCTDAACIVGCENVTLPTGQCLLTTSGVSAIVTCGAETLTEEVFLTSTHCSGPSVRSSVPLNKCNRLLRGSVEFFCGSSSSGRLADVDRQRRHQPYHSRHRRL
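15 min RT preincubation of 1.5 nM cruzain with compound, then 2 uM Z-FR-AMC added; kinetic AMC fluorescence, 60 s delta. Triton X-100 0.01%, pH 5.5.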
Cruzain noTriton: cruzain (T. cruzi) inhibition without detergent. P25779. purified cruzain, Z-FR-AMC fluorescence, no detergent. Potency, µM, hits mostly inhibitors. 200,000 compounds, 2.3% hits. AID 1476; also: nearly all actives have a fitted effect of over 40% in size
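Purified cruzain at 1.5 nM, pre-incubated 15 min with compound at room temperature in 100 mM sodium acetate pH 5.5, 5 mM DTT, 0.00005% Triton X-100. Reaction started with 2 uM Z-FR-AMC; AMC fluorescence increase over 60 s gives rate.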
Hits are given with their value; . = inactive; ? = inconclusive. Calls follow the shape of the dose curve; as a rule, active = well fitted curve in the direction sought with a large enough effect; inconclusive = small, poorly fitted or top-dose-only effect, or another doubt; inactive = no such curve, though single readings can be large; an effect the other way counts as inactive or inconclusive.

SMILES	Cruzain Triton	Cruzain noTriton
O=C(N/N=C/C=C/c1ccccc1)c1ccc(Br)cc1	.	20µM
O=C(COC(=O)c1ccc2ccccc2c1)Nc1ncc(C(F)(F)F)cc1Cl	.	.
COCCCNC(=O)c1[nH]c2cc(OC)ccc2c1Sc1ccc(C)cc1	.	.
CN(C)c1ccc(NC(=O)c2sc(SCC(=O)Nc3ccc(Br)cc3)nc2N)cc1	.	10µM
Cc1ccc(C)c(N2CCN(C(=O)c3ccc4nc(-c5ccco5)c(-c5ccco5)nc4c3)CC2)c1	.	.
Cc1ccc(-c2nnc(Nc3ccccc3)c3ccccc23)cc1S(=O)(=O)NCc1nc2ccccc2[nH]1	.	?
CCc1cccc(NC(=O)CSc2nc3c(c(=O)[nH]2)CCCC3)c1	.	25µM
Cc1ccc2oc(-c3cccc(NC(=S)NC(=O)c4cccs4)c3)nc2c1	.	?
COc1cccc(NC(=O)CSc2ncnc3c2oc2ccccc23)c1	.	.
CNc1nc(N/N=C/c2ccc([N+](=O)[O-])cc2)nc(Nc2ccccc2)n1	.	.
COc1ccc(N/C(N)=N/c2nc(CSc3ccc(Cl)cc3)cc(=O)[nH]2)cc1	.	.
COc1cc2c(cc1OC)C(COc1ccc3c(C)cc(=O)oc3c1)N(C(=O)CC(C)C)CC2 (stereo not drawn)	.	.
COc1ccc(N(CC(=O)N/N=C/c2ccc(-c3ccc([N+](=O)[O-])cc3)o2)S(=O)(=O)c2ccc(C)cc2)cc1Cl	.	6.3µM
O=C(NCCc1nc2ccccc2[nH]1)Nc1ccccc1	.	.
CN1C(=O)/C(=N/OC(=O)c2ccccc2)c2ccccc21	4.5µM	6.3µM
COc1cc(NC(C)CCCN)c2ncccc2c1 (stereo not drawn)	.	.
O=C(COC(=O)CSc1cccc2cccc(Cl)c12)Nc1ncc(C(F)(F)F)cc1Cl	?	25.1µM
CC1=C(C(=O)Nc2ccc(C)cc2C)C(CC(C)C)n2nc(SCc3ccccc3C)nc2N1 (stereo not drawn)	.	.
c1ccc(-n2cnnc2SCc2nc3ccccc3s2)cc1	.	10µM
CC(C)(C)NC(=O)COC(=O)CNC(=O)c1cc(Cl)cc([N+](=O)[O-])c1	25µM	20µM
Cc1cc(NC(=O)COC(=O)c2oc3c(ccc4ccccc43)c2C)no1	.	20µM
COc1cccc(NC(=O)C2CCCN(S(=O)(=O)c3cn(C(C)C)cn3)C2)c1 (stereo not drawn)	.	.
COc1ccc(NC(=O)c2nc3nc(C)cc(C(F)F)n3n2)c(C)c1	.	.
COc1cc2nc(SCc3ccc(Cl)cc3Cl)n(Cc3cccs3)c(=N)c2cc1OC	.	7.9µM
C[C@@]1(C(NC(=O)c2cccs2)c2ccc(-c3ccccc3)cc2)C[C@H]1C1CCCCC1 (stereo partly drawn)	.	4µM
SMILES	Cruzain Triton	Cruzain noTriton
COc1cc2c(cc1NC(=O)COc1ccc3ccccc3c1)oc1ccccc12	.	10µM
O=C(Cn1nnc(-c2ccc(Cl)cc2)n1)NCCC1=CCCCC1	.	20µM
C=C1C2=CC(=O)OC(c3ccoc3)[C@]2(C)CCC1[C@]1(C)C=CC(=O)C(C)(C)C1CC(=O)OC (stereo partly drawn)	.	.
Cc1ccccc1CN1c2ccccc2-c2nc(SCC(=O)c3ccc(Cl)cc3)ncc2S1(=O)=O	.	.
COc1cccc(NC(=O)CSc2nc3ccccc3cc2Cc2ccccc2)c1	.	?
Cc1cc2nn(-c3ccc(F)cc3)nc2cc1NC(=O)c1cc(Cl)ccc1Cl	.	.
O=C(CSc1nc2c(c(=O)[nH]1)CCC2)Nc1cccc(Cl)c1	.	.
CC1=C(c2ccc(C)cc2)S(=O)(=O)N(Cc2ccc(C(=O)NCc3ccccc3F)cc2)C1=O	.	?
CC(=O)OC(C)C	.	.
Cc1ccc(-c2csc(-c3c(N)c(C(=O)c4ccc5c(c4)OCO5)n4ccccc34)n2)cc1C	.	3.16µM
CCn1c(O)c(/C=C2\C=Nc3ccccc32)sc1=Nc1ccccc1	.	.
COc1ccc(C2=C(C)C(=O)N(Cc3ccc(C(=O)Nc4cc(C)ccc4C)cc3)S2(=O)=O)cc1	.	?
Cc1ccc(S(=O)(=O)c2[nH]c(-c3ccccc3)nc2SCC(N)=O)cc1	.	.
COc1ccc(N2CCN(c3csc4ccc(Cl)cc4c3=O)CC2)cc1	.	.
CCC(C(=O)N1CCN(c2ccccc2)CC1)n1c(C)c2cnn(-c3ccccc3)c(=O)c2c1C (stereo not drawn)	.	?
COCCn1c(SCC(=O)c2ccc(F)cc2)nc2cc(C(=O)NC3CCCC3)ccc2c1=O	.	.
Cc1oc2ncnc(N3CCOCC3)c2c1C(=O)N(Cc1ccccc1)C(C)C	.	.
O=C(NCCc1csc(-c2ccc(C(F)(F)F)cc2)n1)C(=O)Nc1cc(F)ccc1F	.	.
O=C(CSc1nc(-c2ccccc2)[nH]c1-c1ccccc1)Nc1ccc2c(c1)OCCO2	.	.
COc1ccccc1NC(=O)CN(c1ccc([N+](=O)[O-])cc1)S(=O)(=O)c1ccccc1	.	.
CCc1ccc(Cn2nnc(C(=O)Nc3ccc(OC)cc3OC)c2N)cc1	.	25µM
Cc1ccc(N2CC(NC(=O)c3cccs3)CC2=O)cc1 (stereo not drawn)	.	.
O=C(C/C=N/OCc1ccc(Cl)cc1)c1cnc(-c2ccccc2)s1	.	.
COc1cccc(-c2nc(CSCC(=O)NCCc3ccc(Cl)cc3)c(C)o2)c1	.	?
Nc1c(-c2nc(-c3ccc(F)cc3)cs2)c2ccccn2c1C(=O)c1ccc2c(c1)OCO2	.	.
SMILES	Cruzain Triton	Cruzain noTriton
Cc1cc(N)c2ccccc2[n+]1CCCCCCCCCCCCCC[n+]1c(C)cc(N)c2ccccc21	12.6µM	20µM
O=C(CN(Cc1ccco1)C(=O)Cn1nnc(-c2cccs2)n1)NCc1ccccc1	.	.
C=C(C)C(=O)/C=C/CCC/C=C/C(=O)OCC	.	.
CCCCc1nn2c(=O)cc(COC(=O)c3ccccc3NC(=O)c3ccccc3OC)nc2s1	.	.
CCN(CC)S(=O)(=O)c1ccc(Cl)c(NC(=O)COc2ccc(OC)cc2[N+](=O)[O-])c1	.	12.6µM
Cc1ccc(C(=O)NNC(=O)CSc2nnc3c(n2)[nH]c2ccc(C)cc23)cc1	.	?
COc1cc(C(=O)Nc2ccc3[nH]c(=O)sc3c2)cc(OC)c1OC	.	.
CCc1c(C)sc2c1CCN(C(=O)Nc1ccccc1C(=O)OC)C2c1ccc(F)cc1 (stereo not drawn)	.	?
CCOC(=O)Oc1ccc2c(=O)c(Oc3cccc(C)c3)coc2c1	.	.
O=C(CCc1ccccc1)NCc1ccccn1	.	.
CCc1ccccc1NC(=O)c1nnn(CC(=O)Nc2c(C)cc(C)cc2C)c1N	.	32µM
Cc1ccccc1Nc1c(-c2ccc(Br)cc2O)nc2sccn12	.	20µM
Cc1c(OCc2ccc([N+](=O)[O-])cc2)ccc2c3c(c(=O)oc12)CCC3	.	.
O=C(N/N=C/c1ccc2ccccc2c1)c1ccc(COc2ccc3c(c2)CCC3)o1	.	20µM
CCOc1ccc(NC(=O)Cn2c(=O)n(-c3ccccc3)c(=O)c3c4c(sc32)CCCC4)cc1	.	.
CCn1c2ccccc2c2cc(NC(=O)c3ccc(C)c([N+](=O)[O-])c3)ccc21	.	25.1µM
CCn1c(SCC(=O)Nc2sc3c(c2C#N)CCCC3)nnc1-c1ccncc1	.	?

Compound activity: PubChem, National Center for Advancing Translational Sciences (NCATS)
